Values joined by “and” are separate entries in the source; they are usually repeats but may differ in a detail not shown here. Identical values can stand only once. Compounds without any hit were thinned out: in the full panel of roughly 83,000, 20% have a hit.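 Method: cells in 96-well plates; compound added at one concentration; 48 h incubation; percent growth measured; values under 10 scored active.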 Active and inactive are the calls of the source.
These compounds were tested on HOP-62 NSCLC (assay: NCI-60 one-dose screen, 48 h (100 = growth as untreated, 0 = no growth, -100 = all killed)). Conditions: 10 µM unless noted.

With `CC1CC(O)CC(C)(C)C1.CC1CC(O)CC(C)(C)C1.CC1CC(O)CC(C)(C)C1.CC1CC(O)CC(C)(C)C1.[Ti]` (configuration not stated) as the compound, how does the growth read?
The growth was 103% (inactive).

With `CC(=O)Oc1ccc(C(c2ccc(OC(C)=O)cc2)c2ccccn2)cc1` as the compound, how does the growth read?
Its growth is 87.9% (inactive) and 109% (inactive).

With `CC(C)=NOC(C)C(=O)O` (configuration not stated) as the compound, how does the growth read?
The growth was 110% (inactive).

With `CCNCc1ccccc1` as the compound, how does the growth read?
Its growth is 102% (inactive).

With `Oc1cccnc1CN1CCOCC1` as the compound, how does the growth read?
Its growth is 96.6% (inactive) and 92.7% (inactive).

How did the growth turn out when `O=C1C2=C(Nc3cc(Cl)ccc3N2)OC1c1c[nH]c2ccc(COc3ccccc3)cc12` (configuration not stated) was run?
Its growth is -14.7% (active).

`CCOC(=O)C1=C(C)NC(C)=C(C(=O)OCC)C1` was tested. Which growth did it give?
Its growth is 117% (inactive) and 91.3% (inactive).

With `CC(C)(C)C1CCC(=NO)CC1` (configuration not stated) as the compound, how does the growth read?
Its growth is 95.9% (inactive).

For `O=C1c2ccccc2CN1c1ccccc1`, which growth is on record?
Its growth is 107% (inactive).

For `COc1cc2oc3cc(=O)cc4oc(-c5ccccc5)cc(c2c2c1CCC(c1ccccc1)O2)c43` (configuration not stated), which growth is on record?
The growth was 91% (inactive).

Which growth does the source give for `CCOC(=O)c1ccc(N2C(=O)C(Cl)(c3ccccc3)C2c2ccco2)cc1` (configuration not stated) here?
The growth was 110% (inactive).

Which growth does the source give for `Cc1cc(NC(=O)NC(=O)c2ccccc2N(C)C)ccc1Oc1ncc(Br)cn1` here?
Its growth is 37.7% (inactive).

With `CCc1ccc(OC(=O)CCl)cc1` as the compound, how does the growth read?
Its growth is 110% (inactive).

With `CCNC1=CC(=O)c2ncccc2C1=O` as the compound, how does the growth read?
The growth was -42.5% (active).

How did the growth turn out when `O=C(O)Cc1cc(=O)[nH]n(-c2ccccc2)c1=O` was run?
Its growth is 106% (inactive).

The compounds below were run on NCI-H460 lung in the same assay as above. Conditions: 10 µM unless noted.

`Cc1c(Cl)cc(Cl)c(N)c1Cl` was tested. Which growth did it give?
The growth was 105% (inactive).

Which growth does the source give for `Oc1ccc(O)c(-c2ccccc2)c1` here?
The growth was 19.7% (inactive).

For `CCOCCC(=O)O`, which growth is on record?
Its growth is 102% (inactive).

Which growth does the source give for `CCOC(=O)NC(N)=O` here?
Its growth is 105% (inactive) and 104% (inactive).

For `CCCCC/C(C)=N\NC(N)=S`, which growth is on record?
Its growth is 94.8% (inactive).

With `COc1cc2c(cc1O)C(=O)CCCC2` as the compound, how does the growth read?
The growth was 103% (inactive).

For `O=C1C=CC[C@H](/C=C/c2ccccc2)O1`, which growth is on record?
Its growth is 4.39% (active) and -32.3% (active).

For `NC1=NC(c2ccccc2)N=C(Nc2ccccc2)N1` (configuration not stated), which growth is on record?
The growth was 103% (inactive) and 95% (inactive).

With `CSc1nc(N)c(N)c(N)n1` as the compound, how does the growth read?
Its growth is 104% (inactive).

Which growth does the source give for `CCN(C)c1ccccc1` here?
Its growth is 108% (inactive).

For `Cc1cnc(N)s1`, which growth is on record?
Its growth is 105% (inactive).

How did the growth turn out when `COC(=O)c1nc(=S)[nH]c(C(=O)OC)c1C(=O)c1ccccc1` was run?
The growth was 114% (inactive).

For `CC(=O)c1cc2ccccc2o1`, which growth is on record?
Its growth is 108% (inactive).

With `OCCCc1ccccc1` as the compound, how does the growth read?
The growth was 112% (inactive).

How did the growth turn out when `CCC/C(=N/NC(N)=O)c1ccco1` was run?
Its growth is 104% (inactive).

With `O=C1C(=O)c2ccccc2C(O)=C1CC=C(Cl)Cl` as the compound, how does the growth read?
The growth was 17.1% (inactive) and 17.9% (inactive).

Which growth does the source give for `CCC(=O)Oc1ccc(OCc2ccccc2)cc1` here?
The growth was 99.4% (inactive) and 93.7% (inactive).

Which growth does the source give for `O=C(OCc1ccccc1)c1ccccc1` here?
The growth was 109% (inactive) and 108% (inactive).

With `COc1ccc(CCl)c(C)c1OC` as the compound, how does the growth read?
Its growth is 103% (inactive).

How did the growth turn out when `Nc1c(S(=O)(=O)O)cc(Br)c2c1C(=O)c1ccccc1C2=O` was run?
Its growth is 102% (inactive) and 106% (inactive).

For `CC1CC(O)CC(C)(C)C1.CC1CC(O)CC(C)(C)C1.CC1CC(O)CC(C)(C)C1.CC1CC(O)CC(C)(C)C1.[Ti]` (configuration not stated), which growth is on record?
The growth was 109% (inactive).

For `CC(=O)Oc1ccc(C(c2ccc(OC(C)=O)cc2)c2ccccn2)cc1`, which growth is on record?
The growth was 105% (inactive) and 101% (inactive).

For `CC(C)=NOC(C)C(=O)O` (configuration not stated), which growth is on record?
The growth was 107% (inactive).

With `CCNCc1ccccc1` as the compound, how does the growth read?
Its growth is 109% (inactive).

For `Oc1cccnc1CN1CCOCC1`, which growth is on record?
Its growth is 114% (inactive) and 109% (inactive).

For `O=C1C2=C(Nc3cc(Cl)ccc3N2)OC1c1c[nH]c2ccc(COc3ccccc3)cc12` (configuration not stated), which growth is on record?
Its growth is 59.7% (inactive).

For `CCOC(=O)C1=C(C)NC(C)=C(C(=O)OCC)C1`, which growth is on record?
The growth was 107% (inactive) and 98.2% (inactive).

Which growth does the source give for `CC(C)(C)C1CCC(=NO)CC1` (configuration not stated) here?
Its growth is 99.6% (inactive).

With `O=C1c2ccccc2CN1c1ccccc1` as the compound, how does the growth read?
The growth was 103% (inactive).

How did the growth turn out when `COc1cc2oc3cc(=O)cc4oc(-c5ccccc5)cc(c2c2c1CCC(c1ccccc1)O2)c43` (configuration not stated) was run?
Its growth is 76.2% (inactive).

`CCOC(=O)c1ccc(N2C(=O)C(Cl)(c3ccccc3)C2c2ccco2)cc1` (configuration not stated) was tested. Which growth did it give?
Its growth is 84.2% (inactive).

With `Cc1cc(NC(=O)NC(=O)c2ccccc2N(C)C)ccc1Oc1ncc(Br)cn1` as the compound, how does the growth read?
The growth was 8.31% (active) and 10.8% (inactive).

`CCc1ccc(OC(=O)CCl)cc1` was tested. Which growth did it give?
Its growth is 106% (inactive).

How did the growth turn out when `CCNC1=CC(=O)c2ncccc2C1=O` was run?
The growth was -78.3% (active).

With `O=C(O)Cc1cc(=O)[nH]n(-c2ccccc2)c1=O` as the compound, how does the growth read?
Its growth is 109% (inactive).

What follows are compounds tested on HOP-92 NSCLC in the same assay as above. Conditions: 10 µM unless noted.

For `Cc1c(Cl)cc(Cl)c(N)c1Cl`, which growth is on record?
Its growth is 76.9% (inactive).

How did the growth turn out when `O=c1ccn2c(n1)OC1CC2OC1COC(c1ccccc1)(c1ccccc1)c1ccccc1` (configuration not stated) was run?
Its growth is 72.4% [100 µM] (inactive).

How did the growth turn out when `Oc1ccc(O)c(-c2ccccc2)c1` was run?
Its growth is 85.8% (inactive).

With `CCOCCC(=O)O` as the compound, how does the growth read?
The growth was 80.5% (inactive).

`CCOC(=O)NC(N)=O` was tested. Which growth did it give?
The growth was 102% (inactive).

How did the growth turn out when `CCCCC/C(C)=N\NC(N)=S` was run?
Its growth is 93.2% (inactive).

How did the growth turn out when `COc1cc2c(cc1O)C(=O)CCCC2` was run?
The growth was 82.9% (inactive).

Which growth does the source give for `O=C1C=CC[C@H](/C=C/c2ccccc2)O1` here?
Its growth is 10.3% (inactive) and -15.8% (active).

With `NC1=NC(c2ccccc2)N=C(Nc2ccccc2)N1` (configuration not stated) as the compound, how does the growth read?
The growth was 81% (inactive) and 89.1% (inactive).

With `CSc1nc(N)c(N)c(N)n1` as the compound, how does the growth read?
Its growth is 86.6% (inactive).

`CCN(C)c1ccccc1` was tested. Which growth did it give?
Its growth is 101% (inactive).

`Cc1cnc(N)s1` was tested. Which growth did it give?
The growth was 91.3% (inactive).

How did the growth turn out when `COC(=O)c1nc(=S)[nH]c(C(=O)OC)c1C(=O)c1ccccc1` was run?
The growth was 92% (inactive).

With `CC(=O)c1cc2ccccc2o1` as the compound, how does the growth read?
Its growth is 106% (inactive).

How did the growth turn out when `OCCCc1ccccc1` was run?
The growth was 94.7% (inactive).

`CCC/C(=N/NC(N)=O)c1ccco1` was tested. Which growth did it give?
The growth was 82.7% (inactive).

How did the growth turn out when `O=C1C(=O)c2ccccc2C(O)=C1CC=C(Cl)Cl` was run?
Its growth is 36.4% (inactive) and 87.3% (inactive).

Which growth does the source give for `CCC(=O)Oc1ccc(OCc2ccccc2)cc1` here?
Its growth is 89.1% (inactive).

`O=C(OCc1ccccc1)c1ccccc1` was tested. Which growth did it give?
Its growth is 89.6% (inactive).

Which growth does the source give for `COc1ccc(CCl)c(C)c1OC` here?
Its growth is 86.1% (inactive).

Which growth does the source give for `Nc1c(S(=O)(=O)O)cc(Br)c2c1C(=O)c1ccccc1C2=O` here?
Its growth is 73.4% (inactive).

`CC1CC(O)CC(C)(C)C1.CC1CC(O)CC(C)(C)C1.CC1CC(O)CC(C)(C)C1.CC1CC(O)CC(C)(C)C1.[Ti]` (configuration not stated) was tested. Which growth did it give?
The growth was 99.2% (inactive).

How did the growth turn out when `CC(=O)Oc1ccc(C(c2ccc(OC(C)=O)cc2)c2ccccn2)cc1` was run?
The growth was 66.1% (inactive) and 34.1% (inactive).

For `CC(C)=NOC(C)C(=O)O` (configuration not stated), which growth is on record?
Its growth is 73% (inactive).

For `CCNCc1ccccc1`, which growth is on record?
The growth was 113% (inactive).

With `Oc1cccnc1CN1CCOCC1` as the compound, how does the growth read?
Its growth is 88.4% (inactive) and 84.8% (inactive).

`O=C1C2=C(Nc3cc(Cl)ccc3N2)OC1c1c[nH]c2ccc(COc3ccccc3)cc12` (configuration not stated) was tested. Which growth did it give?
The growth was 42.3% (inactive).

Which growth does the source give for `CCOC(=O)C1=C(C)NC(C)=C(C(=O)OCC)C1` here?
Its growth is 79.2% (inactive) and 89.5% (inactive).

With `CC(C)(C)C1CCC(=NO)CC1` (configuration not stated) as the compound, how does the growth read?
Its growth is 71.4% (inactive).

`O=C1c2ccccc2CN1c1ccccc1` was tested. Which growth did it give?
Its growth is 104% (inactive).

Which growth does the source give for `S=c1nc[nH]c2nc[nH]c12` here?
Its growth is 51% [50 µM] (inactive).

How did the growth turn out when `COc1cc2oc3cc(=O)cc4oc(-c5ccccc5)cc(c2c2c1CCC(c1ccccc1)O2)c43` (configuration not stated) was run?
Its growth is 81.1% (inactive).

With `CCOC(=O)c1ccc(N2C(=O)C(Cl)(c3ccccc3)C2c2ccco2)cc1` (configuration not stated) as the compound, how does the growth read?
The growth was 63.7% (inactive).

With `Cc1cc(NC(=O)NC(=O)c2ccccc2N(C)C)ccc1Oc1ncc(Br)cn1` as the compound, how does the growth read?
The growth was 57.5% (inactive).

For `CCc1ccc(OC(=O)CCl)cc1`, which growth is on record?
The growth was 101% (inactive).

`CCNC1=CC(=O)c2ncccc2C1=O` was tested. Which growth did it give?
Its growth is 145% (inactive).

`O=C(O)Cc1cc(=O)[nH]n(-c2ccccc2)c1=O` was tested. Which growth did it give?
The growth was 98% (inactive).
